From PubChem BioAssay AID588405 (Sanford-Burnham Center for Chemical Genomics, 2011)
Hit rate of the full screen: of about 360,000 compounds, about 6,200 (1.7%) were called active.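 The calls were made as follows: active = inhibition of at least 50% at 20 µM; inactive = the rest.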 The entries come from a sample that favours actives as a whole.

Assay: Peg3 promoter-driven luciferase inhibitors, primary screen, cell-based, HeLa, luciferase luminescence (AID 588405)
Conditions: HeLa PEG-Prom luciferase reporter, overnight, at 20 µM, active compounds read high

Row | SMILES | inhibition
1 | COc1ccccc1N(CCOc1ccccc1)S(=O)(=O)c1ccccc1 | 18.4% (inactive)
2 | CC1(Cc2ccccc2C#N)C(=O)Nc2ccc(-c3ccc4[nH]ccc4c3)cc21 (configuration not stated) | 14.4% (inactive)
3 | COC(=O)CCCCC1=CCC2C(=O)C=C(O)C2C1 (configuration not stated) | 0.22% (inactive)
4 | CCCNC(=O)C1(C)CCN(C(=O)c2ccccc2OC(F)(F)F)C1 (configuration not stated) | -13.6% (inactive)
5 | COc1ccc(-c2nc3ccc(Br)cn3c2Cc2ccc(C)cc2)cc1OC | -58.2% (inactive)
6 | COc1ccc(CN(C)C(=O)c2cc(-c3ccc(C)cc3C)nc3ccccc23)c(OC)c1OC | 75.3% (active)
7 | Cc1oc2c(c1C(=O)N1CCOCC1)C(=O)c1ccccc1C2=O | 97.9% (active)
8 | Cc1ccc(C)c(C(O)c2ncc(-c3cccc4ccccc34)[nH]2)c1 (configuration not stated) | 17.3% (inactive)
9 | CN1OC[C@@H]2CN(S(=O)(=O)c3cccc(C(F)(F)F)c3)[C@H](c3ccc(-c4cc5ccccc5o4)cc3)C[C@@H]21 | 68.8% (active)
10 | CCN(c1ccccc1)S(=O)(=O)c1cccc(C(=O)NCc2ccccc2CN2CCOCC2)c1 | -0.46% (inactive)
11 | O=C(Cc1ccc([N+](=O)[O-])cc1)Nc1ccc(C(=O)N2CCOCC2)cc1 | -2.85% (inactive)
12 | CCNC(=O)C1(C)CCN(C(=O)c2ccccc2)C1 (configuration not stated) | -7.38% (inactive)
13 | O=S1(=O)CC(N2CCN(CCO)CC2)CN1C1CCCC1 (configuration not stated) | -8.51% (inactive)
14 | COc1ccc(-c2[nH][nH]c(=O)c2NC(=O)c2ccc([N+](=O)[O-])cc2)cc1 | 9.48% (inactive)
15 | CCOC(=O)N(C)c1c(CC)nc2c(OCc3ccccc3C(=O)OC)cccn12 | 13.4% (inactive)
16 | CC(C)Cn1c(N)c(C(=O)COC(=O)C2CCCN2C(=O)c2cccs2)c(=O)n(C)c1=O (configuration not stated) | 8.57% (inactive)
17 | COc1ccc(-c2cc(C(F)(F)F)nc(S(C)(=O)=O)n2)cc1OC | 104% (active)
18 | Cc1ccc(N2C(=O)CC(NCc3ccc4c(c3)OCO4)C2=O)cc1Cl (configuration not stated) | -15.9% (inactive)
19 | Cc1ccc2cc(/C=N/Nc3ccc(C(=O)O)cc3)c(Cl)nc2c1 | -255% (inactive)

Row | SMILES | inhibition
20 | CCOC(=O)C1(CCOc2ccccc2)CCN(Cc2ccc(C#CCCO)cc2)CC1 | 15.7% (inactive)
21 | O=C(CSc1ncnc2scc(-c3ccccc3)c12)NCc1ccc2c(c1)OCO2 | 26.7% (inactive)
22 | c1ccc2c(c1)C(=NC1CCCCC1)NC2=NC1CCCCC1 | 101% (active)
23 | O=C(NCc1ccccc1)C(c1ccco1)N(C(=O)c1csnn1)c1ccccc1F (configuration not stated) | 5.02% (inactive)
24 | Cc1cccc(-c2cnc(C(O)c3ccc4ccccc4c3)[nH]2)c1 (configuration not stated) | 5.95% (inactive)
25 | CN(C)CC(O)COc1ccc(C(C)(C)c2ccc(OCC(O)CN(C)C)cc2)cc1 (configuration not stated) | 77.5% (active)
26 | CCN1CCCC1CNC(=O)c1ccc2c(c1)NC(=O)/C(=C\c1ccccc1F)S2 (configuration not stated) | 56.9% (active)
27 | CN(CCO)Cc1csc2ccc(Br)cc12 | 13.7% (inactive)
28 | CCCc1nc2c([nH]1)C(c1cccnc1)C(C#N)=C(N)O2 (configuration not stated) | -0.33% (inactive)
29 | CC(C)c1cccc(C(C)C)c1Nc1cn[nH]c1 | 9.45% (inactive)
30 | CC(C)NC(=O)C1(C)CCCCCN1C(=O)c1ccc(-c2ccccc2)cc1 (configuration not stated) | -0.82% (inactive)
31 | CC1(C(=O)O)CCCN(C(=O)/C=C/c2ccccc2)C1 (configuration not stated) | 5.91% (inactive)
32 | CN(c1ccccc1)S(=O)(=O)c1cc(C(=O)Nc2nc3ccccc3[nH]2)ccc1Cl | 5.63% (inactive)
33 | CCCN1CCn2c3c(c4cc(Br)ccc42)CCCC31 (configuration not stated) | -52.1% (inactive)
34 | COc1ccc2c(c1OC)C(=O)OC2Nc1nc(-c2ccccc2)cs1 (configuration not stated) | 104% (active)
35 | O=C(Nc1ncccc1O)c1ccc(C(=O)c2ccccc2)cc1 | -204% (inactive)
36 | CS(=O)(=O)N1CCCCC1c1cc(C(=O)NCc2ccccc2)no1 (configuration not stated) | -14.8% (inactive)
37 | Cc1ccc(C(NC(=O)C2CCN(CCOc3ccc(Cl)cc3Cl)CC2)c2ccccn2)cc1 (configuration not stated) | 106% (active)
38 | CC(=O)c1cccc(-c2cnc3c(NC=O)cc(-c4ccccc4Oc4ccccc4)cn23)c1 | 0.73% (inactive)

Row | SMILES | inhibition
39 | CCCc1nc2c(c(=O)c3ccccc3n2C)c(=O)n1C1CCCCCC1 | -44.1% (inactive)
40 | O=C(/C=C/[C@H]1O[C@@H](n2cnc3c(NC(=O)c4ccccc4)ncnc32)[C@H](O)[C@@H]1O)NCc1ccccc1 | -2.88% (inactive)
41 | Cc1ccc(-c2cnc(C(O)c3cccc(C)c3C)[nH]2)cc1 (configuration not stated) | -14.4% (inactive)
42 | CCCNC(=S)N1CCC(NC(=O)C23CC4CC(CC(C4)C2)C3)CC1 | 8.28% (inactive)
43 | O=c1[nH]nc(SCCS(=O)(=O)c2ccc(F)cc2)n1-c1ccccc1C(F)(F)F | -139% (inactive)
44 | CN1C(=O)c2ccccc2C(C(=O)NCCCN2CCCC2)C1c1c[nH]c2ccccc12 (configuration not stated) | -1.25% (inactive)
45 | Cc1ccccc1OCCC(=O)OCC(=O)NC(C)c1ccccc1 (configuration not stated) | -0.76% (inactive)
46 | CCN(CC)CCCNC(=O)Cn1cnc2sc(C)c(S(=O)(=O)N3CCN(c4ncccn4)CC3)c2c1=O | -7.38% (inactive)
47 | CCCCNC(=O)C(C)N(CCN(C)C)C(=O)CCCCCN1C(=O)NC(c2ccc(Cl)cc2)C(C(=O)OCc2ccccc2)=C1C (configuration not stated) | 91.8% (active)
48 | CC1(C(=O)NS(=O)(=O)Cc2cccc(Cl)c2)CCN1C(=O)Cc1ccccc1 (configuration not stated) | 8.1% (inactive)
49 | O=C(NC(Nc1nc2ccc([N+](=O)[O-])cc2s1)(C(F)(F)F)C(F)(F)F)c1ccccc1 | 68.7% (active)
50 | Cc1ccc2c(Cl)c(C(=O)Nc3nn[nH]n3)sc2c1 | -5.87% (inactive)
51 | CCN1CCN(c2nc(Nc3cc(OC)ccc3OC)nc(Nc3cc(OC)ccc3OC)n2)CC1 | 52.3% (active)
52 | Cc1csc(NC(=O)CSc2nc(=O)n(CCCN(C)C)c3c2CCC3)n1 | 4.74% (inactive)
53 | CC(C)(C)N1C(=O)c2c(C(=O)OCc3ccccc3)[nH]c(-c3ccccc3)c2C1=O | 24.2% (inactive)
54 | O=C(O)Cc1ccc(NCc2ccccc2Cl)cc1 | -84.7% (inactive)
55 | OC[C@@H]1CN(Cc2cccs2)C[C@H](n2cnc3c(Nc4ccccc4)ncnc32)O1 | -9.51% (inactive)
56 | OCCC1CN(Cc2cccc(OC3CCCC3)c2)CCN1Cc1ccsc1 (configuration not stated) | 18.8% (inactive)
57 | O=[N+]([O-])/C(N=Nc1ccccc1)=N\Nc1ccccc1 | -2.71% (inactive)
